# Results filed as inconclusive are left out. Where a call stands in place of a potency, no number is given. Activity calls are given as the source filed them. Calls come from the whole dose curve; as a rule, active = well fitted inhibition curve with a large enough effect; inconclusive = small, poorly fitted or top-dose-only effect; inactive = flat fitted curve, though single readings scatter.
# Experiment: High Content Assay for Compounds that inhibit the Assembly of the Perinucleolar Compartment: PC3M Cytotoxicity
# Details: PC3M cells, ATPLite luminescence viability, 24 h; series mostly up to 46.1 µM
# Text: High Content Assay for Compounds that inhibit the Assembly of the Perinucleolar Compartment
# NIH Chemical Genomics Center [NCGC]
# NIH Molecular Libraries Probe Centers Network [MLPCN]
# Assay Submitter (PI): Sui Huang, Northwestern University, Feinberg School of Medicine, Cell and Molecular Biology, Chicago, Illinois.
# The perinucleolar compartment (PNC) is a non-membrane-bound nuclear subdomain that is associated with but structurally distinct from the nucleolus. The PNC is a heritable trait, in which the number of PNCs per cell in daughter cells often mimics that of their mother cells. The PNC is heterogeneous in shape, is stable through interphase, disassembles during mitosis, and reassembles in early G1. The PNC is concentrated with newly synthesized RNA polymerase III (pol III) RNAs (MRP RNA, RNAse P H1 RNA, hY RNAs[hY1, 2, 5], Alu RNA, and SRP [7SL] RNA) and RNA binding proteins (nucleolin, PTB, CUG-BP, KSRP, Raver1, Raver2, and Rod).
# Extensive in vitro studies have shown that the PNC is unique to tumor cells and preferentially forms in tumor cells derived from solid tissues. Examination of cancer cell lines from various origins and malignant capacities has shown that PNC prevalence correlates with the malignancy of tumors and has the potential to be developed as a pan-cancer prognostic marker.
# Although the PNC is associated with a DNA locus and a handful of components have been identified, much remains to be investigated regarding the structure and function of the PNC and its mechanistic link to cancer. We have previously shown that PNC prevalence reduction is a valid strategy to identify compounds that can be used to study the structure and function of the PNC. It is necessary, however, to create a screening platform that is able to test a large number of compounds in an automated fashion. Here we report the development and robustness of an automated whole-cell phenotypic image-based screening assay that is capable of identifying such compounds.
# We conducted a followup assay to measure the effect of the lead candidates on cell health by measuring ATP levels (ATPLite). The highly metastatic PC3M-GFP reporter cell line was used in this study.
# 1. Cells at a density of 75-90% confluency in T175 flasks were harvested using 7 ml TrypLE Express cell dissociation reagent. After dissociation (5 minutes room temperature incubation) 10 ml of complete media was added to the TrypLE/cell suspension. The liquid was transferred to a 50 ml Conical tube and cells were pelleted at 1000 RPM for 5 min. Supernatant was removed and cells were resuspended to a final density of 150-200 cells/ul in complete media.
# 2. Cells were plated in 5 ul volume (2000 cells/well) into 1536 well White solid bottom plates and allowed to recover and adhere at 37 C in a humidified 5% CO2 incubator for 4 hours.
# 3. After 4 hour incubation, compound libraries (23 nl of 12.5 uM in columns 5-48) were transferred to the plates in duplicate using a 1536 well pintool. Camptothecin positive control (59 uM final) was added to column 2 and 1:3 dilutions of camptothecin was added to column 3. DMSO negative controls were present in columns 1 and 4.
# 4. After a 24 hour incubation in the 37 C incubator, all wells were treated with 3 ul of ATPLite reagent using a multidrop combi dispenser (ThermoFisher). Bubbles that formed during dispensing were removed by spinning the plates for 1 minutre at 1500 RPM on a table top centrifuge.
# 5. Luminescencent signal was detected on a Viewlux CCD based imager (PerkinElmer) with a clear filter and a 30 second integration time.
# The PC3M cell line stably expressing the PTB-GFP was provided by Sui Huang of Northwestern University. The media and cell culture reagents were purchased from Invitrogen (Carlsbad, CA), ATPLite came from PerkinElmer.
row,SMILES,Potency
1,COC(=O)C1=C(C)N(c2ccc(Br)cc2)C(=O)/C1=C\c1ccco1,inactive
2,CN(C)c1ccc(N=Nc2ccccc2C(=O)OCC(=O)NC2CCCC2)cc1,inactive
3,Cc1cccc(NC2=C/C(=N/S(=O)(=O)c3cccs3)c3ccccc3C2=O)c1,15.8 µM (active)
4,CC(=O)Nc1cccc(Oc2ncnc3scc(-c4ccc(C)cc4)c23)c1,inactive
5,Cc1ccccc1C(=O)NNC(=S)Nc1cccc(C(F)(F)F)c1,inactive
6,CN1c2ccccc2C(C)(C)C12CC(c1ccc(Cl)c(S(=O)(=O)N3CCCC3)c1)=NO2 (stereo not given),3.98 µM (active)
7,Cc1ccc(Cl)cc1N(CC(=O)N1CCCCCC1)S(C)(=O)=O,inactive
8,C=CCN=c1scc(-c2ccccc2)n1/N=C/c1ccccn1,14.1 µM (active)
9,O=c1[nH]cnc2c1C(c1ccccc1[N+](=O)[O-])c1c(nc[nH]c1=O)O2,inactive
10,Cc1c(C#N)c(N)nc2c3c(sc12)NC(=O)CC3c1ccc(F)cc1 (stereo not given),inactive
11,COc1cccc(CNc2cccc3cccnc23)c1O,inactive
12,O=C(N/N=C\c1ccc([N+](=O)[O-])s1)c1cncc(Br)c1,25.1 µM (active)
13,CCc1ccc(S(=O)(=O)/N=C2/C=C(Sc3ncn[nH]3)C(=O)c3ccccc32)cc1,35.5 µM (active)
14,N=c1c2c(-c3ccccc3)c(-c3ccccc3)n(Cc3ccccc3)c2ncn1CCCO,inactive
15,CCN=c1scc(-c2ccccc2)n1/N=C/c1ccccn1,10 µM (active)
16,Cc1ccc(NC(=S)NCCc2ccc(S(N)(=O)=O)cc2)cc1C,inactive
17,CC12CCC(C(=O)NC(c3ccccc3)c3ccccc3)(OC1=O)C2(C)C (stereo not given),inactive
18,O=C(NCc1ccco1)C1CCN(Cc2ccc(F)cc2)CC1,inactive
19,CCOC(=O)NC1(Nc2ccc(C)cc2)Oc2ccccc2O1,inactive
20,Nc1cccc(-c2nc3ccc(N)cc3s2)c1,25.1 µM (active)

row,SMILES,Potency
1,Cc1c(NC(=O)COC(=O)c2cc(-c3ccc(-c4ccccc4)cc3)nc3ccccc23)c(=O)n(-c2ccccc2)n1C,5.01 µM (active)
2,O=C(N/N=C/c1ccccc1O)c1cccc(C(F)(F)F)c1,10 µM (active)
3,Cc1cc[n+](C2=C([O-])c3ccccc3C(=O)/C2=N\S(=O)(=O)c2cccs2)cc1C,25.1 µM (active)
4,Cc1ccc(NC2=C/C(=N/S(=O)(=O)c3cccs3)c3ccccc3C2=O)cc1,14.1 µM (active)
5,O=C1C(=Cc2cccs2)C(=O)c2ccccc21,inactive
6,CC(=O)N(C)C1=C(N2CCOCC2)C(=O)c2ccccc2C1=O,15.8 µM (active)
7,O=C(COC(=O)Cc1ccsc1)NCC1CCCCC1,inactive
8,CSc1nc(-c2ccc(C)cc2)nc(C(Cl)Cl)n1,31.6 µM (active)
9,O=C(N/N=C/c1c(O)ccc2ccccc12)c1cccc(C(F)(F)F)c1,8.91 µM (active)
10,Cc1cc(SC(C)C(=O)Nc2ncc(Cl)cc2Cl)nc2ccccc12 (stereo not given),11.2 µM (active)
11,CCN(CC)c1ccc(N=Cc2ccccc2[N+](=O)[O-])cc1,inactive
12,CCCSc1cc(N2CCN(C)CC2)nc(-c2ccc(OC)cc2)n1,inactive
13,COc1cc(C(=O)Oc2ccccc2/C=N/NC(=O)c2ccc(Cl)cc2)cc(OC)c1OC,11.2 µM (active)
14,COc1ccc(-c2csc(NC(=O)c3ccc(OCC(=O)N4CCOCC4)c(OC)c3)n2)cc1,inactive
15,CCCNC1=C(N(C(C)=O)c2cccc(F)c2)C(=O)c2ccccc2C1=O,11.2 µM (active)
16,O=C1C(=O)c2ccc(-c3ccccc3)cc2-c2ccccc21,15.8 µM (active)
17,CC(=O)c1ccc(-n2c(SCC(=O)c3c[nH]c4ccccc34)nc3ccccc3c2=O)cc1,inactive
18,Cc1ccc(-n2cc(-c3ccccc3)c3c(NN4CCOCC4)ncnc32)cc1,inactive
19,Cc1cc(C(=O)Cn2nnc3ccccc3c2=O)c(C)n1-c1ccccc1F,7.94 µM (active)
20,O=C(N/N=C/c1cc(Cl)ccc1O)C(=O)Nc1ccccc1OC(F)(F)C(F)F,14.1 µM (active)

# Reference: PubChem BioAssay AID2733 (National Center for Advancing Translational Sciences (NCATS), 2010)
